Laboratory results as given in PubChem BioAssay (NCI).
The panel holds about 83,000 compounds, 20% with a hit somewhere; the sample as a whole holds those more often.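 Single-concentration screen, 48 h exposure, 96-well plates. Endpoint: percent growth. Below 10 = active.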 Activity calls are given as the source filed them.

Each compound was assayed on SK-MEL-2 melanoma (assay: NCI-60 one-dose screen, 48 h (100 = growth as untreated, 0 = no growth, -100 = all killed)). Details: 10 µM.
Description: Growth inhibition of the SK-MEL-2 human tumor cell line is measured as a screen for anti-cancer activity. Cells are grown in 96 well plates and exposed to the test compound for 48 hours. Compounds are tested at a single concentration, which is 10^-5 M for most compounds. The reported endpoint is percent growth (GI% or GIPRCNT), where numbers from 0 - 100% represent growth inhibition, and numbers from -100% - 0 represent cell death. For example, a value of 40 represents 60% growth inhibition. A value of 0 means no net growth occurred over the course of the experiment. A value of -40 indicates 40% of cells at the beginning of the experiment died by the end of the experiment. A value of -100 means all cells are dead at the end of the experiment.
NCI-60 Human Tumor Cell Lines Screen was performed using the standard one-dose NCI protocol, which is described in more detail at https://dtp.cancer.gov/discovery_development/nci-60/default.htm.
Compounds with GIPRCNT values below 10 were considered active. Activity score was based on GIPRCNT using the following formula: […]
Score is 0 for GIPRCNT values of 100 or above, 50 for GIPRCNT values of 0, and 100 for GIPRCNT values of -100.

| Compound | growth |
| --- | --- |
| Cc1nn(-c2nc3ccccc3[nH]2)c2c1C(c1ccc(OCc3ccc(F)cc3)cc1)CC(=O)N2 (stereo not given) | 30.7% (inactive) |
| Cc1cc2c(-c3nc4ccccn4c3NC34CC5CC(CC(C5)C3)C4)c(O)c(O)cc2c(O)c1-c1c(C)cc2c(-c3nc4ccccn4c3NC34CC5CC(CC(C5)C3)C4)c(O)c(O)cc2c1O | -2.48% (active) |
| CC1(/C=N/NC(N)=S)NC(=O)NC1=O (stereo not given) | 105% (inactive) |
| CC(C)(C)CC(C)(C)Nc1c(-c2c(O)c3ccccc3oc2=O)nc2c(Cl)cc(C(F)(F)F)cn12 | 102% (inactive) |
| O=c1[nH]c(N2CCOCC2)nc2scc(-c3ccccc3)c12 | 81.8% (inactive) |
| C=CCCCC(=O)CCC(=O)OCC1O[C@@H](O[C@@H]2C(O)[C@@H](OC(C)=O)C(C)O[C@H]2O[C@H](CC=C)CCCCC)C(O)[C@@H](OC(=O)/C(C)=C/C)[C@@H]1OC(=O)/C=C/c1ccccc1 (stereo not given in full) | 4.44% (active) |
| COc1ccc(-c2cc3c(oc2=O)-c2ccccc2OC3OC(C)=O)cc1 (stereo not given) | 100% (inactive) |
| O=C(Nc1ccc(C(=O)Nc2ccc(C3=NCCCN3)cc2)cc1)Nc1ccc(C2=NCCCN2)cc1 | 62.8% (inactive) |
| COC(=O)C1CCc2sc3ncnc(Nc4cn[nH]c4C(=O)Nc4ccc(CN5CCN(C)CC5)cc4)c3c21 (stereo not given) | -20.4% (active) |
| O=C(NO)c1ccc(Cn2c(=O)n(CCc3ccccc3)c(=O)c3ccccc32)cc1 | 45.7% (inactive) |
| COc1ccc2c(c1OC)C(=O)O[C@@H]2[C@H]1c2c(c(C#CC#Cc3ccc(F)c(F)c3)c3c(c2OC)OCO3)CCN1C | 91.8% (inactive) |
| O=C(Nc1ccc(N=Nc2ccccc2)cc1)c1cccc2ccccc12 | 56.4% (inactive) |
| CCN(CC)Cc1cc(Nc2cc(C(F)(F)F)c(C#N)c3nc4ccccc4n23)ccc1O | 4.36% (active) |
| NS(=O)(=O)c1ccc(CCN2C(=O)/C(=C\c3ccc(Cl)cc3)C=C2c2ccc3ccccc3c2)cc1 | 106% (inactive) |
| COc1cnc2c(c1)C(=O)c1c-2n(CCCN2CCOCC2)c(=O)c2cc(Cl)ccc12 | 92.1% (inactive) |
| CC(C)=CCc1cc2c(cc1O)C1=C(C(=O)C3=C(C1=O)S(=O)(=O)CCN3)C(C=C(C)C)O2 (stereo not given) | -53.9% (active) |
| CC1(O)CCC(Nc2cc(-c3ccc(C(F)(F)F)cc3)c(C#N)c3nc4ccccc4n23)CC1 (stereo not given) | 73.4% (inactive) |
| COc1cc(-c2cc(-c3ccc(Nc4ccnc5cc(Cl)ccc45)cc3)nc(N3CCOCC3)n2)cc(OC)c1OC | 83.9% (inactive) |
| COc1cc2c(cc1OCCCCN1CCN(CC(=O)Nc3ccc(Cl)cc3C(=O)c3ccccc3Cl)CC1)N=CC1CCCN1C2=O (stereo not given) | -67.5% (active) |
| C[N+](C)(CCOC(c1ccccc1)c1ccccc1)CC(=O)OCc1ccccc1 | 105% (inactive) |

| Compound | growth |
| --- | --- |
| CCOC(=O)C1=C(C)NC(=O)NC1c1cc(=O)oc2ccc(C)cc12 (stereo not given) | 95.6% (inactive) |
| COC(=O)[C@]12CC[C@@H](C)[C@H](C)[C@@H]1C1=CC[C@@H]3[C@@]4(C)C(C#N)=CC(C)=C4CC[C@@]3(C)[C@]1(C)CC2 | 82.9% (inactive) |
| O=C1CSC(c2c(F)cccc2Cl)N1NC(=O)C(O)(c1ccccc1)c1ccccc1 (stereo not given) | 103% (inactive) |
| CCN(CC)C(=O)C[N+](C)(C)CCOC(c1ccccc1)c1ccccc1 | 103% (inactive) |
| COC(=O)[C@]12CC[C@@H](C)[C@H](C)[C@@H]1C1=CC[C@@H]3[C@@]4(C)C(c5cnco5)=C[C@@](C)(CO)C4=CC[C@@]3(C)[C@]1(C)CC2 | 42.3% (inactive) |
| Cc1cc2c(-c3nc4ccccn4c3NC3CCCCC3)c(O)c(O)cc2c(O)c1-c1c(C)cc2c(-c3nc4ccccn4c3NC3CCCCC3)c(O)c(O)cc2c1O | 38.9% (inactive) |
| Cc1cc(N(CCNc2ccnc3cc(Cl)ccc23)Cc2cccs2)nc(Cl)n1 | -58.2% (active) |
| CCCCN1CCCC[C@@H]1C(=O)N[C@H](C(=O)N(C)[C@H](CCc1nc(C(=O)N[C@@H](Cc2ccccc2)C[C@H](C)C(=O)OC)cs1)C(C)C)C(C)C | 68.1% (inactive) |
| COc1ccc2nc3cc(Cl)ccc3c(Nc3ccc(N(C)C)cc3)c2c1 | 96.8% (inactive) |
| C=C1C(=O)O[C@H]2[C@H]1CC/C(CNC(=O)c1cc3cc(OC)ccc3[nH]1)=C\CC[C@@]1(C)O[C@@H]21 | -42.7% (active) |
| CCN(CC)CCCC(C)Nc1cc(-c2ccc(C(F)(F)F)cc2)c(C#N)c2nc3ccccc3n12 (stereo not given) | 79.3% (inactive) |
| N#CC1(C#N)C(c2cccs2)NC(c2cccs2)C1(C#N)C#N (stereo not given) | 102% (inactive) |
| Cc1ccc(-c2cc3c(SCC(=O)Nc4cc(C(F)(F)F)ccc4Cl)nccn3n2)cc1 | 85.4% (inactive) |
| COc1cc(OC)c(C(=O)/C=C/c2cc3c(cc2OCc2ccccc2)OC(C)(C)CC3)cc1CC=C(C)C | 82.3% (inactive) |
| COc1cc(C2CC(c3ccc(Cl)cc3)=NN2c2ccc(Cl)cc2)cc(OC)c1OC (stereo not given) | 98.8% (inactive) |
| COc1ccc(C2CC(=O)c3c(O)c(OC)c(OC)c(OC)c3O2)c(O)c1 (stereo not given) | 52% (inactive) |
| CCCc1cc2cc(-n3nc(C)c4c3CC(C)(C)CC4=O)cc(NC3CCC(O)CC3)c2c(=O)[nH]1 (stereo not given) | 41.6% (inactive) |
| CC(C)[C@@H](C)/C=C/[C@@H](C)[C@H]1CCC2=C3C=CC4=CC(=O)CC[C@]4(C)[C@H]3CC[C@@]21C | 101% (inactive) |
| Oc1ccc(/C=N/Nc2nnc(N/N=C/c3ccc(O)cc3O)c3ccccc23)c(O)c1 | -58% (active) |
| COc1ccc(-c2nocc2-c2cc(OC)c(OC)c(OC)c2)cc1 | 41.5% (inactive) |
